Values without a mark were called inactive. Results filed as inconclusive are left out. The source made the active and inactive calls. The call rests on the fitted dose curve; in most records, active means well fitted curve in the direction sought with a large enough effect; inconclusive means small, poorly fitted or top-dose-only effect, or another doubt; inactive means no such curve, though single readings can be large; an effect the other way counts as inactive or inconclusive. Where a SMILES comes first, the peptide text is derived from it. The star is where a group is joined. Cbz = O=C(OCc1ccccc1)*; CH2F = FC*

This is an account of results in PubChem BioAssay (NCATS).

Assay [1] relates to Nanoluciferase (engineered Oplophorus gracilirostris luciferase). Briefly: Primary Nanoluciferase (NLuc) qHTS assay for identification of artifact compounds. (AID 1845222). Further: potency means the concentration at half of the fitted maximal effect.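 On activity, negative = inhibition: NLuc secreted into diluted conditioned medium of S16 cells; series mostly up to about 54 µM; 0% = DMSO and -100% = no enzyme.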 The gist of the method:
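NLuc from S16 cell medium (1:55) plus test compounds, 15 min, room temperature. Luminescence after Nano-Glo (1:100) addition, 5 min.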

Assay [2] can be described thus: Primary redox qHTS assay for identification of artifact compounds. (AID 1845223).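 Further: 0% = DMSO and 100% = reference compound.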 The method, boiled down: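 Amplex Red (25 uM) and HRP (250 mU/mL) in HBSS, with compounds for 15 min, then 250 uM DTT for 30 min, room temperature, dark. Fluorescence 525/598 nm read; normalized to DMSO and 10 uM DA3003; Hill fit.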
Background: In qHTS, concentration-response curves come from the screen itself.

As for `CC1(C)CC(NC(=O)C(=O)Nc2ccc(Cl)cc2)CC(C)(C)N1`, the Potency result in assay [1] and in assay [2] was “inactive” in each case.

For `C[C@@H](NC(=O)c1cc(C(=O)N[C@@H](Cc2ccccc2)[C@H](O)CNC2CC2)cc(N(C)S(C)(=O)=O)c1)c1ccccc1`, the Potency entry in assay [1] and in assay [2] was “inactive” in each case.

Consider `CC(C)=CCC[C@](C)(O[C@@H]1O[C@H](CO[C@@H]2O[C@@H](CO)[C@H](O)[C@H]2O[C@@H]2OC[C@@H](O)[C@H](O)[C@H]2O)[C@@H](O)[C@H](O)[C@H]1O)[C@H]1CC[C@]2(C)[C@@H]1[C@H](O)CC1[C@@]3(C)CC[C@H](O[C@@H]4O[C@H](CO)[C@@H](O)[C@H](O)[C@H]4O[C@@H]4O[C@H](CO)[C@@H](O)[C@H](O)[C@H]4O)C(C)(C)C3CC[C@]12C` (stereo partly specified), for which the activity, negative = inhibition in assay [1] was 0% [at 11.6 µM]. In addition, the redox activity (% of DA3003) in assay [2] is -2.65% [at 11.5 µM].

With `CC12CC34CC(O)C5C(CO)(CO)CC(=O)CC5(C)C3CC1C2C4` (stereo unspecified), the Potency entry in assay [1] and in assay [2] was “inactive” in each case.

`CC(CC12CCCN1C(=O)C1CCCN1C2=O)OC(N)=O` (stereo unspecified): the Potency entry in assay [1] and in assay [2] was “inactive” throughout.

In the case of `COC(=O)[C@]1(C)CCC[C@@]2(C)[C@@H]3CC[C@@H]4C[C@@]3(CC[C@@H]21)C[C@H]4C(=O)O`, the Potency result in assay [1] and in assay [2] was “inactive” throughout.

Regarding `C/C=C(\C)C(=O)OC[C@H]1O[C@@H](O[C@H]2[C@@H](O[C@H]3O[C@H](CO)[C@@H](O)[C@H](O)[C@H]3O[C@@H]3O[C@H](CO)[C@@H](O)[C@H](O)[C@H]3O)O[C@H](COC(=O)/C(C)=C/C)[C@@H](O)[C@@H]2O)[C@H](O)[C@@H](O)[C@@H]1O`, in assay [1], the activity, negative = inhibition is -0.032% [at 11.6 µM]. In addition, the redox activity (% of DA3003) in assay [2] is -4.48% [at 11.5 µM].

In the case of `COC(=O)C1=C[C@@H](O)[C@@H](O)[C@H](O[C@@H]2O[C@H](CO)[C@@H](O)[C@H](O)[C@H]2OC(=O)/C=C/c2ccccc2)C1`, the Potency result in assay [1] and in assay [2] was “inactive” each time.

As for `CC(O)C(=O)/C=C/C=C/C(=O)OC1C=C2COC(=O)C2(O)C2(C)CCCC(C)(C)C12` (stereo unspecified), the Potency result in assay [1] and in assay [2] was “inactive” each time.

With `C/C1=C\CC(C)(C)/C=C/C/C(C(=O)O)=C/CC1`, the Potency result in assay [1] and in assay [2] was “inactive” in each case.

Consider `COC(=O)C(Cc1ccccc1)NC(=O)c1ccccc1` (stereo unspecified), for which the Potency result in assay [1] and in assay [2] was “inactive” in each case.

As to `CC1(C)C(=O)N2c3ccccc3C(O)(CC(C(=O)O)n3cnc4ccccc4c3=O)C2N1O` (stereo unspecified), the Potency entry in assay [1] and in assay [2] was “inactive” throughout.

Consider `CN1CCN(C2=Nc3ccccc3Nc3ccc(O)cc32)CC1`, for which the Potency result in assay [1] and in assay [2] was “inactive” in each case.

With `C[C@@H]1CC[C@]2(C(=O)O)CC[C@]3(C)C(=CCC4[C@@]5(C)C[C@@H](O)[C@@H](O)C(C)(C)C5CC[C@]43C)C2[C@]1(C)O` (stereo partly specified), the Potency result in assay [1] and in assay [2] was “inactive” in each case.

Regarding `CC1(C)CC[C@]2(C(=O)O[C@@H]3O[C@H](CO)[C@@H](O)[C@H](O)[C@H]3O)CC[C@]3(C)C(=CCC4[C@@]5(C)C[C@H](O)[C@H](O[C@@H]6O[C@H](C(=O)O)[C@@H](O)[C@H](O)[C@H]6O)[C@@](C)(CO)C5CC[C@]43C)C2C1` (stereo partly specified), the activity, negative = inhibition in assay [1] was 1.06% [at 11.6 µM]. In addition, in assay [2], the redox activity (% of DA3003) was -11.2% [at 11.5 µM].

Consider `N#Cc1ccc(C2CCCc3cncn32)cc1` (stereo unspecified), for which the Potency entry in assay [1] and in assay [2] was “inactive” each time.

Consider `NC(=O)C(O[C@@H]1O[C@H](CO[C@@H]2O[C@H](CO)[C@@H](O)[C@H](O)[C@H]2O)[C@@H](O)[C@H](O)[C@H]1O)c1ccccc1` (stereo partly specified), for which the Potency entry in assay [1] and in assay [2] was “inactive” in each case.

For the molecule `CC(C)C1C(OC(=O)/C=C/c2ccccc2)CC2(C)OC2CCC2(C)OC2C1O` (stereo unspecified), the Potency result in assay [1] and in assay [2] was “inactive” throughout.

As for `O=C(NC1CCN(CC(F)(F)F)CC1)c1ccc(-c2cccc(F)c2)nc1`, the Potency entry in assay [1] and in assay [2] was “inactive” in each case.

Take `COC(=O)CC[C@H](NC(=O)[C@H](CC(C)C)NC(=O)OCc1ccccc1)C(=O)N[C@@H](Cc1cnc[nH]1)C(=O)N[C@@H](CC(=O)OC)C(=O)CF` (Cbz-LE(OMe)HD(OMe)-CH2F): in assay [1], the activity, negative = inhibition was 2.59% [at 11.6 µM]. Also, in assay [2], the redox activity (% of DA3003) was -3.22% [at 11.5 µM].

Regarding `O=C(C1OC1/C=C/c1ccc2c(c1)OCO2)N1CCCCC1` (stereo unspecified), the Potency entry in assay [1] and in assay [2] was “inactive” throughout.

With `O=C(O)c1ccnc(-c2cc(C(=O)NCCc3ccccc3)ccn2)c1`, the Potency entry in assay [1] and in assay [2] was “inactive” in each case.

Take `COC(=O)C1=CO[C@@H](O[C@@H]2O[C@H](CO)[C@@H](O)[C@H](O)[C@H]2O)[C@@H]2C(CO)=CC[C@H]12`: the Potency entry in assay [1] and in assay [2] was “inactive” each time.

As to `CNc1nc(Nc2cn(C(C)(C)C#N)nc2C)ncc1C(F)(F)F`, the Potency result in assay [1] and in assay [2] was “inactive” throughout.

As for `COc1ccc(C(=O)OC2C3C=COC(OC4OC(CO)C(O)C(O)C4O)C3C3(CO)OC23)cc1OC` (stereo unspecified), the Potency entry in assay [1] and in assay [2] was “inactive” throughout.

Take `COc1cc(/C=C/c2ccccc2)c(C(=O)O)c(O)c1CC=C(C)C`: in assay [1], the Potency is 13.2 µM (active). In assay [2], the Potency result was “inactive”.

`CC(C)=CC1C[C@](C)(O)[C@@H]2[C@H]3CCC4[C@@]5(C)CC[C@H](O[C@@H]6OC[C@H](O)[C@H](O[C@@H]7O[C@H](CO[C@@H]8O[C@H](CO)[C@@H](O)[C@H](O)[C@H]8O)[C@@H](O)[C@H](O)[C@H]7O)[C@H]6O[C@@H]6O[C@@H](C)[C@H](O)[C@@H](O)[C@H]6O)C(C)(C)[C@@H]5CC[C@@]4(C)[C@@]34CO[C@@]2(C4)O1` (stereo partly specified): the activity, negative = inhibition in assay [1] is 4.79% [at 11.6 µM]. Also, the redox activity (% of DA3003) in assay [2] is 14.6% [at 11.5 µM].

Take `O=C(O)C[C@H]1CCC(=O)[C@@H]1C/C=C\CCO`: the Potency entry in assay [1] and in assay [2] was “inactive” each time.
